Measured values as given in PubChem BioAssay.
Records with an inconclusive call do not appear. Activity calls are given as the source filed them.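 The calls were made as follows, unless noted: active = cell viability at or below a set limit in both duplicate runs, the limit being the all-compound median minus 4 SD (cut at about 23% in these data, passing the limit was not always enough); inconclusive = no clear call, values can overlap the other calls; inactive = the rest.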

How the values were obtained:
[1] = H69AR cell proliferation blockers – human, duplicate replicates, primary screen (AID 580;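 active = viability at or under a set limit in both replicates, limit being median viability minus 3 SD, cut at about 48% in these data, passing the limit was not always enough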;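 also: 100% = mean luminescence of untreated wells and 0% = no signal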); details: H69AR lung tumor cells viability, ATP luminescence, 72 h; at 10 µM; stronger effect = lower value
[2] = MRP1 drug-resistance reversers in H69AR cells – cell-based, doxorubicin co-treatment, pilot screen (AID 601;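 active = viability loss from added drug above about 55%, and viability with drug at most 40%, in both replicates, limit read from the data, passing the limit was not always enough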); details: CellTiter-Glo, 72 h, at 10 µM; for differential viability (reversal): stronger effect = higher value
[3] = yeast transport mutant growth inhibition pilot in 384-well plates, post-Golgi transport modulator project (AID 636; in the data active = inhibition above about 31%); details: absorbance 615 nm, about 18 h, stronger effect = higher value
[4] = growth suppression of yeast trafficking mutant, preliminary HTS, modulators of trafficking downstream of Golgi apparatus project, 1536-format plate, OD 615 nm (AID 637; in the data active = inhibition above about 30%); details: yeast transport mutant growth, absorbance 615 nm, 18 h; stronger effect = higher value
[5] = HUVEC growth inhibition – cell-based, human, primary screen (AID 575;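 active = viability at or below 30% in both replicate assays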;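 also: 100% = median of untreated cell wells with 0.1% DMSO on each plate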); details: HUVEC proliferation, CellTiter-Glo luminescence, 72 h; at 10 µM; stronger effect = lower value
[6] = S. cerevisiae growth inhibition in permissive medium (OD615), pilot counter-assay for S. cerevisiae lifespan shortening project, permissive growth control (AID 705;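 active = growth inhibition above 25% in both replicates, a cutoff set 3 SD above the mean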); details: OD615, 24 h, at 10 µM, stronger effect = higher value
[7] = S. cerevisiae growth inhibition in restrictive medium, OD615, pilot screen, restrictive growth control, yeast lifespan reduction project (AID 706;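 active = growth inhibition above a set limit, 3 SD over mean compound inhibition, in both replicates, cut at about 43% in these data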;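 also: modified DeaD lifespan yeast strain shifted to restrictive glucose medium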); details: OD615, 48 h, at 10 µM, stronger effect = higher value
[8] = doxorubicin toxicity protection in MRP-1 cells – H69AR cells, CellTiter-Glo, duplicate, MRP-1 activator project, pilot screen (AID 807;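 active = viability increase at or above a cutoff of the median across tested compounds plus 3 SD, cut at about 8.5% in these data, passing the limit was not always enough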;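 also: compound pretreatment 18-22 h then 72 h combined with doxorubicin; 0% = doxorubicin alone and 100% = vehicle without doxorubicin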); details: H69AR viability with doxorubicin, CellTiter-Glo luminescence; at 10 µM; stronger effect = higher value
[9] = viability of HCT116 without oncogenic beta-catenin – human colon tumor cells, pilot screen (AID 823); details: HCT116 beta-catenin knockout viability, CellTiter-Glo, 60 h; at 10 µM; stronger effect = lower value;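 also: 0% = wells killed by 20 µM Hyamine and 100% = untreated DMSO cell wells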
[10] = viability of PTEN-null HCT116 cells – cell-based, HCT116 clonal line, CellTiter-Glo, pilot screen (AID 824;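 active = viability at or below 27.92% in each of two runs, the all-compound median minus 4 SD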;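 also: 0% = 20 µM Hyamine control and 100% = vehicle cell control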); details: HCT116 PTEN-deleted viability, 60 h, at 10 µM, stronger effect = lower value
[11] = RAM pathway blockade in budding yeast – dse1pr::URA3 reporter, 5-FOA selection, pilot screen (AID 869;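 active = inhibition over a set limit, the all-compound mean plus 3 SD, in both replicate runs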;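 also: 0% = DMSO wells with no growth and 100% = 10 µM 1-NA-PP1 with full growth; RAM network block rescues cells from 5-FOA so hits raise OD615 growth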); details: S. cerevisiae dse1pr::URA3 5-FOA growth, OD615, 2 d; at 10 µM; stronger effect = higher value; strain carries analog-sensitive mutant Cbk1 kinase
[12] = H69AR cells + 2 uM doxorubicin, measured here: viability with 2 uM doxorubicin, stronger effect = lower value
[13] = H69AR cells, compound alone cytotoxicity

OCCNc1ncnc2c1c(-c1ccccc1)c(-c1ccccc1)n2Cc1ccco1
inactive: viability [1] 72.4% | differential viability (reversal) ([2]; H69AR cells + 2 uM doxorubicin) 23.7% | inhibition [3] -5.66% | inhibition [4] 15.7%
48.8%: viability [2, 12]
72.4%: viability [2, 13]

CN(C)c1ccc(/C=C/C(O)=C2/C(=O)N(C)C3(C)CC2c2ccccc2O3)cc1 (stereo unspecified)
37.5%: viability [2, 13]
inactive: viability [5] 55.4% | differential viability (reversal) ([2]; H69AR cells + 2 uM doxorubicin) -7.07% | inhibition [3] -2.47% | inhibition [4] -12.7%
44.6%: viability [2, 12]

O=c1c2ccccc2nc(-c2cccc(Cl)c2)n1O
60.1%: viability [2, 12]
inactive: viability [5] 84.6% | differential viability (reversal) ([2]; H69AR cells + 2 uM doxorubicin) -14.1% | inhibition [3] -3.68% | inhibition [4] 0.32%
45.9%: viability [2, 13]

c1ccc(-n2ncc3c(NCc4cccs4)ncnc32)cc1
41.8%: viability [2, 13]
inactive: viability [5] 79% | differential viability (reversal) ([2]; H69AR cells + 2 uM doxorubicin) -10.5% | inhibition [3] -7.73% | inhibition [4] 2.22%
52.3%: viability [2, 12]

CCn1c(=N)n(CC(O)COc2cccc(C)c2)c2ccccc21 (stereo unspecified)
69.9%: viability [2, 13]
inactive: viability [1] 69.9% | differential viability (reversal) ([2]; H69AR cells + 2 uM doxorubicin) -2.36% | inhibition [3] 3.55% | inhibition [4] -5.08%
72.3%: viability [2, 12]

Nc1nc(Cl)nc2c1ncn2[C@@H]1O[C@H](CO)[C@@H](O)[C@H]1O
inactive: differential viability (reversal) ([2]; H69AR cells + 2 uM doxorubicin) -24.3% | inhibition [3] -1.43% | inhibition [4] 1%
50.3%: viability [2, 13]
active: viability [5] 3.95%
74.6%: viability [2, 12]

COC(=O)C(F)(F)Sc1c(C)[nH]c2ccccc12
90.6%: viability [2, 12]
inactive: viability [1] 92.2% | differential viability (reversal) ([2]; H69AR cells + 2 uM doxorubicin) 1.54% | inhibition [3] -2.37% | inhibition [4] -1.43%
92.2%: viability [2, 13]

Cn1cc(-c2nc3ccccc3[nH]2)c2ccccc21
62.2%: viability [2, 13]
inactive: viability [5] 81% | differential viability (reversal) ([2]; H69AR cells + 2 uM doxorubicin) -9.86% | inhibition [3] -7.33% | inhibition [4] -0.63%
72%: viability [2, 12]

COc1cccc2c1C(=O)c1c(O)c3c(c(O)c1C2=O)C[C@@](O)(C(=O)CO)C[C@@H]3O[C@H]1C[C@H](N)[C@H](O)[C@H](C)O1
25.6%: viability [2, 12]
active: viability [5] 22.1%
inactive: differential viability (reversal) ([2]; H69AR cells + 2 uM doxorubicin) -7.64% | inhibition [3] 0.26% | inhibition [4] 3%
18%: viability [2, 13]

Oc1ccc(Nc2nc(-c3ccc(O)cc3)cs2)cc1
88.1%: viability [2, 12]
inactive: viability [1] 58.4% | differential viability (reversal) ([2]; H69AR cells + 2 uM doxorubicin) -29.7% | inhibition [3] -8.13% | inhibition [4] -4.13%
58.4%: viability [2, 13]

CSc1nnc2c3ccccc3n(Cc3ccccc3)c2n1
30.3%: viability [2, 12]
31.6%: viability [2, 13]
inactive: differential viability (reversal) ([2]; H69AR cells + 2 uM doxorubicin) 1.23% | inhibition [3] -2.37% | inhibition [4] 2.54%
active: viability [1] 31.6%

COC(=O)c1ccc(NC2(C#N)C(=O)Nc3ccccc32)cc1 (stereo unspecified)
inactive: viability [5] 69.2% | differential viability (reversal) ([2]; H69AR cells + 2 uM doxorubicin) -16.1% | inhibition [3] -5.33% | inhibition [4] 3.97%
58.2%: viability [2, 12]
42.1%: viability [2, 13]

CCOC(=O)c1cc2sccc2n1CC(=O)Nc1ccc2c(c1)OCCO2
inactive: viability [5] 87.4% | differential viability (reversal) ([2]; H69AR cells + 2 uM doxorubicin) 7.47% | inhibition [3] -6.1% | inhibition [4] 0.95%
65.2%: viability [2, 12]
72.6%: viability [2, 13]

O=S(=O)(Cc1ccc(Cl)cc1)Nc1ccc2c(c1)OCO2
inactive: viability [1] 104%

Cc1cc(C)c(C(=O)CSc2nnc(-c3ccccc3Br)o2)cc1C
inactive: viability [1] 73.1%

COc1ccc(N2CCN(C(=O)CCS(=O)(=O)c3cccc4nsnc34)CC2)cc1
inactive: growth inhibition [6] -9.09% | growth inhibition [7] -6.57% | viability increase [8] -2.63% | viability [9] 95.7% | viability [10] 96.9% | inhibition [11] 0.895%

Clc1ccc(Cc2nnc(-c3cccs3)o2)cc1
inactive: growth inhibition [6] -0.04% | growth inhibition [7] 5.1% | viability increase [8] 4.43% | viability [9] 106% | viability [10] 95.9% | inhibition [11] 0.935%

CCOC(=O)c1[nH]c(C)c(C(=O)N2CCOCC2)c1C
inactive: growth inhibition [6] -6.62% | growth inhibition [7] -4.17% | viability increase [8] -0.92% | viability [9] 109% | viability [10] 104% | inhibition [11] 3.29%

Cc1cc(NC(=O)c2noc3c2CCc2ccccc2-3)n(-c2ccccc2)n1
inactive: growth inhibition [6] -11.9% | growth inhibition [7] -2.05% | viability increase [8] -2.71% | viability [9] 94.9% | viability [10] 98.3% | inhibition [11] 2.88%

Cc1ccc(-c2nn(-c3ccccc3)cc2C2SCC(=O)N2Cc2ccccc2)o1 (stereo unspecified)
inactive: growth inhibition [6] -17.1% | growth inhibition [7] -9.89% | viability increase [8] -0.06% | viability [9] 74.2% | viability [10] 68.9% | inhibition [11] 0.94%

Cn1c(SCc2ccccc2Cl)nnc1-c1cnccn1
inactive: growth inhibition [6] -2.59% | growth inhibition [7] -7.88% | viability increase [8] -1.15% | viability [9] 103% | viability [10] 102% | inhibition [11] 2.44%

COc1ccccc1N1CCN(C(=O)c2cc3c(-c4ccc(Cl)cc4)nn(C)c3s2)CC1
inactive: growth inhibition [6] -1.53% | growth inhibition [7] 13.8% | viability increase [8] -4.63% | viability [9] 60.8% | viability [10] 47.9% | inhibition [11] 2.8%

Cc1cccc(C)c1OCc1nnc(SCC(=O)Nc2nccs2)o1
inactive: growth inhibition [6] -0.12% | growth inhibition [7] 0.57% | viability increase [8] -1.15% | viability [9] 94% | viability [10] 87.4% | inhibition [11] 2.88%

COc1ccc(OC)c2c1sc(=NC(=O)c1ccco1)n2C
inactive: growth inhibition [6] -3.52% | growth inhibition [7] 4.96% | viability increase [8] -5.98% | viability [9] 71.2% | viability [10] 67.7% | inhibition [11] 2.21%

CC1CCN(c2nc(-c3ccccc3)cc(C(F)(F)F)n2)CC1
inactive: growth inhibition [6] -10.7% | growth inhibition [7] -11% | viability increase [8] -1.76% | viability [9] 88.1% | viability [10] 90.6% | inhibition [11] 2.21%

COc1ccc(OCCn2c(NC(=O)c3ccco3)nc3ccccc32)cc1
inactive: growth inhibition [6] 2.63% | growth inhibition [7] 9.83% | viability increase [8] -6.84% | viability [9] 56.9% | viability [10] 57.9% | inhibition [11] 3.36%

CCOC(=O)C1CCN(C(=O)Nc2ccc(Cl)cc2)CC1
inactive: growth inhibition [6] -17.2% | growth inhibition [7] -13.1% | viability increase [8] 1.32% | viability [9] 96.7% | viability [10] 102% | inhibition [11] -0.18%

CN(C)c1ccc(CN(C)C2CCCCC2)cc1
inactive: growth inhibition [6] 2.59% | growth inhibition [7] -6.2% | viability increase [8] -1.65% | viability [9] 93.1% | viability [10] 89.7% | inhibition [11] 1.46%

CN1CSC2=C(C#N)C(c3cccc(OCc4ccccc4)c3)CC(=O)N2C1 (stereo unspecified)
inactive: growth inhibition [6] -5.43% | growth inhibition [7] 20.4% | viability increase [8] -4.67% | viability [9] 85.7% | viability [10] 88.5% | inhibition [11] 0.785%

Cc1ccc(-c2nc(CS(=O)CC(=O)NCc3ccc(Cl)cc3)c(C)o2)cc1 (stereo unspecified)
inactive: growth inhibition [6] 1.44% | growth inhibition [7] -4.35% | viability increase [8] -2.83% | viability [9] 73.5% | viability [10] 80.2% | inhibition [11] 3.42%

CCOC(=O)CSc1nc2c(c(=O)n(C)c(=O)n2C)n1Cc1ccccc1F
inactive: growth inhibition [6] -8.61% | growth inhibition [7] 2.55% | viability increase [8] 0.38% | viability [9] 95.9% | viability [10] 93.6% | inhibition [11] 2%

CCC(C)(C(=O)NC1CCCC1)N(C(=O)CNC(C)=O)c1ccc(C)cc1 (stereo unspecified)
inactive: growth inhibition [6] -1.46% | growth inhibition [7] -5.89% | viability increase [8] -0.57% | viability [9] 94.2% | viability [10] 96.7% | inhibition [11] 2.1%

c1ccc(CNc2ncnc3nc[nH]c23)nc1
inactive: growth inhibition [6] -12.5% | growth inhibition [7] -1.55% | viability increase [8] -1.52% | viability [9] 102% | viability [10] 96.3% | inhibition [11] 1.71%

COc1ccc(NC(=O)c2nnn(Cc3ccc(SC)cc3)c2N)c(OC)c1
inactive: growth inhibition [6] -1.88% | growth inhibition [7] -10.7% | viability increase [8] -0.11% | viability [9] 100% | viability [10] 93.1% | inhibition [11] 4.42%

COC(=O)c1ccc(C)c(NC(=O)CN(c2cc(OC)ccc2OC)S(C)(=O)=O)c1
inactive: growth inhibition [6] -8.06% | growth inhibition [7] -3.94% | viability increase [8] -3.03% | viability [9] 75.5% | viability [10] 68.6% | inhibition [11] 0.035%

COc1cc2c(cc1OC)C(c1ccccc1)N(C(=O)c1ccco1)CC2 (stereo unspecified)
inactive: growth inhibition [6] -21.2% | growth inhibition [7] -17.6% | viability increase [8] -3.16% | viability [9] 68.4% | viability [10] 63.5% | inhibition [11] 2.55%
